Only some compounds are listed: those with a hit (about 2.6% of all), similar ones and a draw of the others.
Nrf2 ARE act: activators of Nrf2 (ARE) signaling | AREc32 ARE-luciferase reporter (MCF7-derived line), luminescence, 24 h | Potency, µM (titrated, usually from 46.1 µM), usual class: activators | hit rate 0.31% among 410,000 | AID 624171; also: nearly all actives have a fitted effect of over 65% in size
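Luciferase luminescence (Steady-Glo, 30 min at room temperature) served as the read-out of ARE activation in AREc32 cells treated with compounds for 24 hr at 37 deg C.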
A549 tox: kills or reduces viability of A549 cells in Nrf2 counter-screen; hit rate 0.16% among 390,000; A549 ARE-Fluc cells, CellTiter-Fluor viability, 18-24 h; Potency, µM (doses to about 46 µM), usual class: inhibitors
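A549 ARE-Fluc cells in 5% FBS OPTI-MEM, 5000 cells/well, rested 2 h then exposed to compounds in concentration-response for 18-24 h at 37 °C. Viability by CellTiter-Fluor fluorescence (Ex 405/Em 525) after 30 min; luciferase luminescence (BugLite, 15 min, RT) read afterwards.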
TCR activator: activators of T cell receptors; primary human leukocytes, anti-CD3, IL-2 HTRF, 48 h; Potency, µM (top dose mostly 9.22 µM), usual class: activators; 330,000 tested, under 10 active
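Human primary leukocytes + a-CD3 beads + cpd, 48 hr; IL-2 in supernatant by HTRF (ex 320nm / em 665nm). No co-stimulatory signal supplied.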
CCT chaperon mod: changes cytosolic chaperonin activity; hit rate 0.3% among 360,000; activity change, % (no concentration beside the values), hits read low; purified chaperonin ATPase assay, HTRF ADP detection, 30 min; AID 651819; in the data active = activity change below about -30%
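We incubate TRiC, 40 or 20 nM final, with library compounds at 76 uM and 10 uM ATP for 30 min at 37 °C. ADP formed is detected with Transcreener HTRF reagents after 30 min at room temperature.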
Nrf2 block: Nrf2 pathway inhibition; A549 ARE-Fluc reporter, luciferase luminescence, 18-24 h; Potency, µM (highest dose often 46 µM), usual class: inhibitors; hit rate 2.1% among 360,000; also: nearly all actives have a fitted effect of over 60% in size
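In this cell-based qHTS, ARE-driven firefly luciferase in A549 cells reports Nrf2 activity; the luminescent signal after BugLite lysis is the measured value, with a prior CellTiter-Fluor read for cell health.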
A-T KAP1 phos: potential ataxia-telangiectasia treatment. F2112 A-T fibroblasts, KAP-1 phosphorylation AlphaLISA; neocarzinostatin DNA damage 30 min before lysis. hit rate 0.19% among 320,000. AID 485349. Potency, µM (series often up to 57.5 µM), usual class: activators; also: nearly all actives have a fitted effect of over 45% in size
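ATM-like activity read as KAP-1 phosphorylation via AlphaLISA donor/acceptor antibody pairs after lysis and 6 hr at 25C. Cells were ATM-null patient fibroblasts (F2112, hTERT), dosed 60 min, then exposed to the DSB inducer NCS for 30 min.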
Hits are given with their value; - = inactive; ? = inconclusive; . = not tested or not shown; [ ] = remark or other dose. Unless noted, calls follow the shape of the dose curve; as a rule, active = well fitted curve in the direction sought with a large enough effect; inconclusive = small, poorly fitted or top-dose-only effect, or another doubt; inactive = no such curve, though single readings can be large; an effect the other way counts as inactive or inconclusive.

SMILES | Nrf2 ARE act | A549 tox | TCR activator | CCT chaperon mod | Nrf2 block | A-T KAP1 phos
CCN(CC)c1nc(C#N)nc(N2CCOCC2)n1 | . | - | . | . | 23µM | .
C=CCn1c(SCC(=O)N2CCN(c3ccc(F)cc3)CC2)nnc1-c1ccco1 | - | - | - | - | 18µM | -
COc1cccc(C2c3c(ncn(CCN4CCOCC4)c3=N)Oc3ccc4ccccc4c32)c1 (stereo not given) | . | - | . | . | - | .
Oc1ccccc1-c1nc(NCc2ccccc2)c2ccccc2n1 | - | - | - | - | ? | -
CN1CCN(c2ccc(CNC(=O)c3ccc(-c4ccc(F)c(F)c4)c4ccoc34)cc2)CC1 | - | . | . | - | . | .
O=C1c2ccccc2C(=O)N1c1ccc2ccccc2n1 | . | - | . | . | - | .
CCN(CC)c1ccc(Nc2cc3n(c(=O)n2)CCc2cc(OC)c(OC)cc2-3)cc1 | - | - | - | - | 16µM | -
C[C@@]12C(=O)N(c3ccc(Br)cc3)C(=O)N1[C@@H]1c3ccccc3OC[C@@H]1[C@H]2c1ccccc1 | - | - | - | - | - | -
O=C(CCC1N=C2c3ccccc3N=C(SCc3ccccc3Cl)N2C1=O)NCc1ccco1 (stereo not given) | - | ? | - | - | 18µM | -
COc1cc(C=O)ccc1OCCCOc1ccccc1C(=O)O | - | - | - | - | 8.2µM | -
O=C(NCC1CCCO1)c1cc(-c2ccco2)nc2ccccc12 (stereo not given) | 11µM | - | - | - | - | -
O=C(NC1CCCc2ccccc21)c1cn2ccccc2n1 (stereo not given) | - | - | - | - | - | -
O=C(/C=C/c1ccccc1)NC(NC(=S)Nc1ccc(C(=O)O)cc1)C(Cl)(Cl)Cl (stereo not given) | - | - | - | - | - | -
C=CCOc1ccc(CNc2ccc(NC(=O)CCC)cc2)cc1OCC | - | - | - | - | - | -
Cc1ccc(Nc2cc(C)nn2-c2nc(C)cc(=O)[nH]2)cc1 | ? | 13µM | - | - | 1.8µM | -
O=C(NCCOc1ccc(Cl)cc1)c1cccc(S(=O)(=O)N2CCCC2)c1 | - | - | - | - | 23µM | -
COc1ccc(C(=O)N2CCN(Cc3ccc4c(c3)OCO4)CC2)cc1OC | - | - | - | - | 16µM | -
N#Cc1nc(Nc2ccc(Br)cc2)nc(NC2CCCC2)n1 | . | - | . | . | ? | .
O=C(OCc1c(F)cccc1Cl)c1cnc2ccccc2n1 | - | - | - | - | - | -
CCC(C)c1ccccc1NC(=O)COC(=O)c1ccc2[nH]c3c(c2c1)CCCC3 (stereo not given) | -[9.22 µM] | ? | - | - | 20.6µM | -
COC1=CC(=O)C=C(OC)C1=O | - | - | - | - | ? | .
CC1CC(C)CN(C(=O)C(C)N2CCN(S(=O)(=O)c3ccc(C(F)(F)F)cc3)CC2)C1 (stereo not given) | - | ? | - | - | 18.4µM | .
CCC(NC(=O)CCl)c1ccc(C)cc1 (stereo not given) | ? | ? | - | - | 23µM | -
CCC(NS(=O)(=O)c1cn(C)nc1C)c1ccccc1 (stereo not given) | - | - | - | -31 | - | -
CCC(CC)C(=O)Nc1ccc2nc(SCC(=O)N3c4ccccc4CC3C)sc2c1 (stereo not given) | - | - | . | . | ? | .
COc1cccc(C(=O)NC2CCCc3c2cnn3-c2ccc(C)c(C)c2)c1OC (stereo not given) | - | - | - | - | ? | -
CN1C(=O)S/C(=C\c2ccc(-n3cncn3)cc2)C1=O | - | - | - | - | - | -
COc1ccc2c(c1)c1nc3ccccc3nc1n2CC(=O)OC(C)C | - | - | - | - | 4.61µM | -
Cc1nc2ccccc2n1CC(=O)NC(C)C1CC2CCC1C2 (stereo not given) | - | - | . | - | 5.17µM | -
CCOC(=O)c1cccc(NC(=O)c2ccc(NC(=O)c3ccco3)cc2)c1 | - | - | - | - | 21µM | -
